A selection: hits, their analogues and other compounds. The true share with any hit is near 20%.
Pf growth 96h: P. falciparum growth inhibition at 96 hour, primary screen for plastid delayed-death inhibitors; P. falciparum luciferase reporter growth, 96 h; Potency, µM (titrated, usually from 28.7 µM), inactives show at the top dose activity change, negative = inhibition, actives largely listed as inhibitors; 6.9% of 320,000 active; note: potency is the fitted concentration of half-maximal effect; % is set by controls: 0 for no effect and ±100 for the full control effect
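Parasite growth measured via integrated firefly luciferase reporter in P. falciparum. Infected erythrocytes at 2% hematocrit, 0.05% parasitemia final were treated 96 hours at 37 C under 5% CO2, and luminescence was read.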
Pf growth 48h: P. falciparum growth inhibition at 48 hours (one generation). P. falciparum luciferase growth in erythrocytes, 48 h. 5.9% of 310,000 active. AID 504832. Potency, µM (doses to about 28.7 µM), without a hit: at the top dose activity change, negative = inhibition, most hits filed as inhibitors; note: potency is the fitted concentration of half-maximal effect; % is set by controls: 0 for no effect and ±100 for the full control effect
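Luminescence readout; reporter = integrated firefly luciferase in P. falciparum. RBC culture at 2% hematocrit, 0.1% parasitemia final, 37 C/5% CO2; decreased signal taken as growth inhibition.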
Shiga toxin inh: blocks Shiga toxin action in Vero cells; Vero cells, Shiga toxin protein synthesis inhibition reporter; inhibition, % at 38.7 µM; 9.2% of 290,000 active; AID 2315; in the data active = inhibition mostly above about 28%, no sharp cut-off; inactive = mostly below about 43%; note: 0% is about no effect
HCMV antiviral: human cytomegalovirus inhibition | HFF cells, HCMV-luciferase reporter, 72 h; active compounds read low | activity change, negative = inhibition, % at 57.5 µM | 4.5% of 410,000 active; in the data active = activity change below about -60%; inconclusive = no clear call, values can overlap the other calls; inactive = above about -39%; note: % is set by controls: 0 for no effect and ±100 for the full control effect
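Inhibition of viral replication was scored as loss of reporter luminescence in HFFs infected with HCMV-luciferase (MOI 1 PFU/cell) for 72 h; compounds tested at 2 doses, normalized to buffer and Salinomycin controls.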
Cycloheximide cs: counter-screen for Shiga toxin inhibitors: cycloheximide protein synthesis inhibition. 12% of 300,000 active. cell reporter, cycloheximide protein synthesis inhibition counterscreen. max response, %; in the data active = max response mostly above about 13%, no sharp cut-off; inactive = mostly below about 14%; note: read at 38.3 µM for the half of the compounds with a filed dose; 0% is about no effect
* = called active by the depositor; i = inactive; ? = inconclusive; nt = no result shown; [ ] = another dose, or the depositor's remark. Unless noted, calls come from the whole dose curve; as a rule, active = well fitted inhibition curve with a large enough effect; inconclusive = small, poorly fitted or top-dose-only effect, or another doubt; inactive = no such curve, though single readings can be large or run the other way.

SMILES	Pf growth 96h	Pf growth 48h	Shiga toxin inh	HCMV antiviral	Cycloheximide cs
Cc1ccc(NC(=S)Nc2nc(CC(=O)Nc3ccccc3)cs2)cc1	42%	-2%	15	7	14*
Cc1onc(C(=O)Nc2cccc(C(F)(F)F)c2)c1[N+](=O)[O-]	-1%	20%	22	-17	27*
CC1CCCC(NC(=O)COC(=O)c2ccccc2[N+](=O)[O-])C1C (stereo not drawn)	22%	6%	83*	-11	30*
O=C(c1cc(-c2ccccc2Cl)nc2ccc(Br)cc12)N1CCN(c2ccccn2)CC1	nt	nt	nt	-90*	nt
Cc1csc(SCC(=O)NCCc2ccc(Cl)cc2Cl)n1	53%	2%	3	-31	10
CC(=O)c1sc(NC(=O)C2CC(=O)N(Cc3ccccc3)C2)nc1-c1ccccc1 (stereo not drawn)	-20%	?	nt	-15	nt
COc1ccc(CN2CCN(CC(=O)Nc3ccccc3C(=O)NC3CC3)CC2)cc1F	?	10µM*	nt	-20	nt
COc1ccc2cc(CN(Cc3ccco3)C(c3nnnn3C3CCCCC3)C(C)C)c(=O)[nH]c2c1 (stereo not drawn)	-9%[5.75 µM]	?	-1	-24	1
c1ccc(-c2onc3c2CCCC3)cc1	nt	13%	71*	?	16*
COC(=O)[C@@]1(Cc2ccc(F)cc2)[C@H]2c3cc(C(=O)N(C)C)n(Cc4ccccn4)c3C[C@H]2CN1C(=O)c1ccccc1	2.9µM*	3.3µM*	9	4	-5
Cc1ccc2[nH]c(C(=O)NCCN3CCCC3)cc2c1	12µM*	?	-4	7	-2
COc1cccc(NC(=O)C2(C)CCN2CC2CCCCC2)c1 (stereo not drawn)	nt	nt	nt	-31	nt
COC(=O)C1=CN(C2CC2)C=C(C(=O)OC)C1c1ccc(C(=O)OC)cc1	225%	?	42	-6	-3
O=C(N/N=C/c1ccc2c(c1)OCO2)c1cccs1	123%	202%	68*	73	56*
CC(C)CC(=O)Nc1ncc([N+](=O)[O-])s1	97%	93%	84*	-25	41*
CNC(=O)c1cc2c(-c3ccccc3)nn(C)c2s1	-20%	-18%[0.00184 µM]	17	-28	-2
CCc1ccc(CNC(=O)CN2C(=O)c3cccnc3Oc3ccc(Cl)cc32)cc1	nt	nt	nt	0	nt
O=C(CSc1ccc(F)cc1)Nc1ccccc1Br	7%	?	66	-61*	33*
COc1ccc(OC)c(-c2noc(CSc3nnc(-c4ccccc4)n3-c3ccccc3)n2)c1	nt	nt	nt	2	nt
Cn1c(C(=O)O)c(CC(=O)Nc2ccc3c(c2)OCCO3)c2ccccc21	59%	134%	147*	?	64*
COc1ccccc1NS(=O)(=O)c1cc(C(=O)NC2CCN(Cc3ccccc3)CC2)ccc1C	nt	nt	nt	-62*	nt
COc1ccc(-c2csc3nc(C)nc(N4CCCCC4)c23)cc1OC	4.7µM*	?	28	85	7
O=S(=O)(CCN1CCOCC1)c1ccc(Oc2ccc(S(=O)(=O)CCN3CCOCC3)cc2)cc1	?	-24%	-3	-65*	-2
O=C(C#Cc1ccccc1)c1ccc([N+](=O)[O-])cc1	?	nt	-8	-88*	-3
COc1ccc(C(=O)NCc2nc3ccccc3[nH]2)cc1OC	46%	22%	-8	17	-2
SMILES	Pf growth 96h	Pf growth 48h	Shiga toxin inh	HCMV antiviral	Cycloheximide cs
CC(c1ccccn1)C(C)(O)C(C)c1ccccn1 (stereo not drawn)	nt	nt	nt	-17	nt
CN(CCCNC(=O)c1ccc(/C=N/O)nc1)CCCN(C)Cc1ccccc1	?	?	-9	34	-2
Cc1cccc(NC(=O)c2cn(-c3ccccc3)nc2-c2ccccc2)c1C	nt	nt	nt	-27	nt
CC(OC(=O)CCN=C1NS(=O)(=O)c2ccccc21)C(=O)Nc1ccccc1F (stereo not drawn)	42%	5%	nt	-33	nt
COC(=O)[C@@]12C[C@@H](CC(=O)NCc3ccccc3)C(=O)N(Cc3ccc4c(c3)OCO4)C1=CCC(C)(C)C2	nt	nt	nt	9	nt
O=C(NCc1ccccc1Cl)C1CCC(=O)N(CCCN2CCCC2=O)C1 (stereo not drawn)	-22%	5%	-12	34	-2
CC(C)CC(COCc1cccc(Cl)c1)N1CCN(C(=O)c2cccc(C(F)(F)F)c2)CCC1=O (stereo not drawn)	10µM*	?	18	2	3
Cc1cnc(CN(C)C(=O)c2cc(COc3c(F)cccc3F)on2)[nH]1	-27%	4.1µM*	-3	-30	-2
CCOC(=O)c1ccc(N2CCN(c3ccccc3F)CC2)c(NC(=O)Nc2ccccc2)c1	?	13µM*	-16	8	1
O=C(COC(=O)c1cccc(Cl)c1Cl)NCCN1C(=O)CSC1=O	6%	10%	-4	13	5
CCOC(=O)C1CCCN(C(=O)CSc2nc(C)cc(C)n2)C1 (stereo not drawn)	-4%	-8%	-9	-13	-7
CC1=C(C(=O)Nc2cccc(C(=O)NC3CCCCC3C)c2)SCCO1 (stereo not drawn)	9.3µM*	-11%	-5	-39	-8
CCOC(=O)C1=CCN(S(=O)(=O)c2cccc(Cl)c2)C1c1cccc(F)c1 (stereo not drawn)	nt	nt	nt	-31	nt
O=C(Nc1ccc(-c2csc(Nc3cccc(C(F)(F)F)c3)n2)cc1)c1ccccc1	?	?	0	-83*	-3
CNC(=O)c1cc(C(=O)c2ccc(Cl)cc2)c[nH]1	25%	nt	56*	85	24*
O=C1/C(=C\c2ccc(-c3ccccc3[N+](=O)[O-])o2)C(c2ccccc2)=NN1c1ccccc1	-17%	7%	0	-31	2
CCOC(=O)C1=C(C)N=C2SC(C(=O)OC)=CC(=O)N2C1c1cccc(OC)c1 (stereo not drawn)	-16%	7.4µM*	-3	41	-3
CCN(CC)CCNc1nc2nonc2nc1NCCN(CC)CC	12µM*	8.3µM*	4	7	-3
CCOC(=O)c1c(OCCO)nn(-c2ccc(Cl)cc2)c1N	-7%	20%	-3	-4	-4
COc1ccc(/C(N)=N/OC(=O)Cc2ccc(C)cc2)cc1OC	25%	24%	-5	65	15*
CC(/C=C/c1ccccc1F)=N\NC(=O)c1ccccc1	0%	55%	160*	6	55*
CCOC(=O)c1cnc2cc(-c3ccc(Br)cc3)nn2c1C	13µM*	46%	85	67	22*
Cn1c(N)c(C(=O)Nc2cccc(Cl)c2)c(=O)n(C)c1=O	67%	60%	-3	156	-1
CSCc1cc(N(C)c2ccccc2)nc(-c2ccccc2)n1	?	-7%[0.00184 µM]	-4	-24	6
CN1CCN(c2ccccc2NC(=O)c2c(F)cccc2F)CC1	3.7µM*	?	11	-15	0
c1ccc2c(N3CCOCC3)nc(N3CCOCC3)nc2c1	4.1µM*	?	21	69	10

Source: PubChem
